Data on 17 molecules can be found in PubChem BioAssay (Tox21).

Inconclusive results are not listed. Unmarked numbers belong to inactive results. Active and inactive are the calls of the source. Calls come from the whole dose curve; as a rule, active = well fitted cell-killing curve with a large enough effect in the repeat runs; inconclusive = weak or mixed curves, or effect the other way; inactive = flat fitted curve, though single readings scatter.
% is set by controls: 0 for no effect and ±100 for the full control effect; potency is the fitted concentration of half-maximal effect.

The experiment can be described thus: qHTS RealTime-Glo MT Cell Viability Assay in HEK293 cells - 32 hour (AID 1224868). For activity change, negative = cytotoxic: top concentration of the series differs between compounds. Note: nearly all actives have a fitted effect of over 50% in size. Particulars: RealTime-Glo luminescence; series mostly up to 76.8 µM; activity change, negative = cytotoxic: at the top concentration. The essentials:
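Luminescence generated by NanoLuc from substrate produced by living HEK293 cells served as the viability signal. Each value reflects the reading at its stated time point during continuous 40 h compound exposure at 37 C.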
(Quantitative high-throughput screening tests each substance at several concentrations.)
As for `CN1CCN(CCCN2c3ccccc3Sc3ccc(C(F)(F)F)cc32)CC1`, the Potency was 23.9 µM (active).

Turning to `N#Cc1ccc(C/C(=N/NC(=O)Nc2ccc(OC(F)(F)F)cc2)c2cccc(C(F)(F)F)c2)cc1`, the “activity change, negative = cytotoxic” value was -3.33%. `CCCC(=O)c1cc(O)c(O)cc1O`: the “activity change, negative = cytotoxic” value is 2.49%. Consider `C=CCc1cc(S(=O)(=O)c2ccc(O)c(CC=C)c2)ccc1O`, for which the Potency was 27.5 µM (active). As for `N#Cc1nc(Cl)c(Cl)c(Cl)c1Cl`, the Potency is 2.19 µM (active). `c1ccc(-c2ccccc2-c2ccccc2)cc1`: the “activity change, negative = cytotoxic” value was -12%. As to `COc1cc([C@@H]2c3cc4c(cc3[C@@H](O[C@@H]3O[C@@H]5CO[C@@H](C)O[C@H]5[C@H](O)[C@H]3O)[C@H]3COC(=O)[C@H]23)OCO4)cc(OC)c1O`, the Potency is 0.861 µM (active).

With `CC(Cc1ccc(O)c(O)c1)C(C)Cc1ccc(O)c(O)c1` (configuration not stated), the Potency is 34.7 µM (active). For `CCN(CCC#N)c1ccc(N=Nc2ccc([N+](=O)[O-])cc2)cc1`, the “activity change, negative = cytotoxic” value was 1.16%. As for `CN1CC[C@H](c2c(O)cc(O)c3c(=O)cc(-c4ccccc4Cl)oc23)[C@H](O)C1`, the Potency was 0.19 µM (active). For `CSc1nnc(C(C)(C)C)c(=O)[nH]1`, the “activity change, negative = cytotoxic” value is 7.4%. As for `COc1cc(/C=C/C(=O)CC(=O)/C=C/c2ccc(O)c(OC)c2)ccc1O`, the Potency is 24.7 µM (active). Turning to `Cc1ccc(Cl)c(N)c1Cl`, the “activity change, negative = cytotoxic” value was 1.27%. As to `CCCCCCCCCCCCCCCCCCNC(=O)OC1CCN(C(=O)OC[C@H](COC(=O)N(Cc2cccc[n+]2CC)C(=O)c2ccccc2OC)OC)CC1`, the Potency is 9.52 µM (active). For the molecule `CC/C=C\C/C=C\C/C=C\CCCCCCCC(=O)OC`, the “activity change, negative = cytotoxic” value is -2.33%. Same read-out and setting: with `CC(=O)Nc1ccc(N=Nc2cc(C)ccc2O)cc1` the figure was -19.6%.

With `c1ccc(-c2ccc(C(c3ccccc3)n3ccnc3)cc2)cc1` (configuration not stated), the Potency is 30.1 µM (active).
